This is part of a sample that, as a whole, favours compounds with a hit. Of some 79,000 tested, about 15% had one in any assay. Calls of active or inactive are those of the source. No stated cut-off is given here; in the data, active means growth inhibition above about 70%; inactive means the rest.
Columns and labels:
[1] = NCI Yeast Anticancer Drug Screen. Data for the rad52 strain (AID 147);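 further: 0% = growth of vehicle-treated control cultures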; settings: S. cerevisiae rad52 mutant growth inhibition, active compounds read high
Summary of the method: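 Measured: yeast growth inhibition. System: strain with a defined DNA damage repair alteration. Reference: vehicle-treated control cultures.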

[2] = NCI Yeast Anticancer Drug Screen. Data for the wt1 strain (AID 149);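 further: 0% = growth of vehicle-treated wt1 cultures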; settings: S. cerevisiae wt1 strain (SPY 50644) growth inhibition, active compounds read high
Summary of the method: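 wt1 strain grown with compound or vehicle; inhibition taken from the growth difference.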

[3] = NCI Yeast Anticancer Drug Screen. Data for the rad50EPP+ strain (AID 151);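 further: 0% = growth of vehicle-treated control cultures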; settings: S. cerevisiae rad50 mutant strain, active compounds read high
Summary of the method: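 One strain with a rad50 alteration (rad50EPP+) was compound-treated, its growth then compared to that of vehicle controls.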

[4] = NCI Yeast Anticancer Drug Screen. Data for the rad50 strain (AID 155);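 further: 0% = growth of vehicle-only cultures of the same strain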; settings: S. cerevisiae rad50 strain growth inhibition, active compounds read high
Summary of the method: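 DNA repair mutant yeast, compound exposure, growth read-out; inhibition is taken relative to vehicle.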

[5] = NCI Yeast Anticancer Drug Screen. Data for the mec2-1 strain (AID 157); settings: S. cerevisiae mec2-1 strain, active compounds read high
Summary of the method: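 Test agents were screened against the mec2-1 yeast strain, with defined DNA repair or cell cycle alteration. Growth was scored as inhibition against vehicle-only controls.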

[6] = NCI Yeast Anticancer Drug Screen. Data for the rad14 strain (AID 159);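 further: 0% = growth of vehicle-treated control cultures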; settings: S. cerevisiae rad14 strain growth inhibition, active compounds read high
Summary of the method: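 DNA repair-defective yeast, compound-exposed; % growth inhibition derived by comparison with vehicle-treated controls.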

[7] = NCI Yeast Anticancer Drug Screen. Data for the sgs1 mgt1 strain (AID 161);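 further: 0% = growth of cultures given vehicle only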; settings: S. cerevisiae sgs1 mgt1 strain, active compounds read high
Summary of the method: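 Read-out: growth inhibition vs vehicle controls. Cells: mutant yeast strain deficient in DNA damage repair.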

[8] = NCI Yeast Anticancer Drug Screen. Data for the CLN2oe strain (AID 163);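 further: 0% = growth of vehicle-only control cultures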; settings: S. cerevisiae CLN2oe strain, active compounds read high
Summary of the method: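 Here, growth inhibition in a cell-cycle-altered yeast strain after compound exposure was quantified against vehicle control growth.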

[9] = NCI Yeast Anticancer Drug Screen. Data for the cln2 rad14 strain (AID 165);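 further: 0% = growth equal to vehicle treated cultures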; settings: S. cerevisiae cln2 rad14 strain, active compounds read high
Summary of the method: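 Growth of compound-exposed yeast (cln2 rad14 genotype) measured and expressed as inhibition relative to vehicle.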

[10] = NCI Yeast Anticancer Drug Screen. Data for the bub3 strain (AID 167); settings: S. cerevisiae bub3 mutant strain, active compounds read high
Summary of the method: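 In this screen, a yeast mutant lacking normal mitotic checkpoint function is challenged with compound. Relative growth versus vehicle gives the inhibition value.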

[11] = NCI Yeast Anticancer Drug Screen. Data for the wt2 strain (AID 169);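 further: 0% = growth of vehicle-treated yeast cultures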; settings: S. cerevisiae wt2 strain growth inhibition, active compounds read high
Summary of the method: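 Genetically defined yeast strains from a DNA-repair/cell-cycle panel were used. Compound-exposed yeast growth was measured, and the inhibition was calculated relative to vehicle treatment.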

[12] = NCI Yeast Anticancer Drug Screen. Data for the mlh1 strain (AID 171);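 further: 0% = growth of vehicle-treated control cultures of the same strain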; settings: S. cerevisiae mlh1 strain growth inhibition, active compounds read high
Summary of the method: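 Here the genetically defined yeast mutant is grown with each compound, and the extent to which its growth falls below that of vehicle-exposed cells is reported.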

[13] = NCI Yeast Anticancer Drug Screen. Data for the sgs1 strain (AID 173);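 further: 0% = growth of vehicle-only control cultures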; settings: S. cerevisiae sgs1 mutant, active compounds read high
Summary of the method: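 Relative growth inhibition, referenced to vehicle, was determined in a yeast strain with a defined alteration affecting DNA damage repair or cell cycle control after compound exposure.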

[14] = NCI Yeast Anticancer Drug Screen. Data for the mlh1 rad18 strain (AID 175); settings: S. cerevisiae mlh1 rad18 strain growth inhibition, active compounds read high
Summary of the method: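 In this whole-cell yeast screen, a strain with altered DNA damage repair is challenged with compound, and its growth is measured against matched vehicle-treated controls.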

[15] = NCI Yeast Anticancer Drug Screen. Data for the rad18 strain (AID 177); settings: S. cerevisiae rad18 mutant growth inhibition, active compounds read high
Summary of the method: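 Screen uses a yeast strain with a defined lesion in DNA damage repair; compound effect is read as loss of growth compared to untreated vehicle cultures.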

[16] = at 5.0 µM (retest, dose inferred, filed as 0.5)
[17] = at 50.0 µM (retest, dose inferred, filed as 5.0)

Measured: growth inhibition

COC(=O)c1c(C)ccc2c(O)c3c(cc12)C(=O)c1c2c(cc(O)c1C3=O)C1(C)OC(C)(O2)C(O)C(N(C)C)C1O (stereo not drawn)
inactive: [1]; at 1.2 µM 2% | [1]; at 3.7 µM 17% | [1]; at 11.0 µM 68% | [2]; at 1.2 µM 5% | [2]; at 3.7 µM 1% | [2]; at 11.0 µM 22% | [3]; at 1.2 µM -2% | [3]; at 3.7 µM 17% | [3]; at 11.0 µM 51% | [3]; at 100.0 µM 67% | [4]; at 1.2 µM 4% | [4]; at 3.7 µM 35% | [4]; [16] 10% | [5]; at 1.2 µM -3% | [5]; at 3.7 µM 3% | [5]; [16] 6% | [6]; at 1.2 µM 0% | [6]; at 3.7 µM 18% | [7]; [16] -11% | [8]; at 1.2 µM -7% | [8]; at 3.7 µM 0% | [8]; at 11.0 µM 39% | [9]; [16] 39% | [10]; at 1.2 µM -4% | [10]; at 3.7 µM -2% | [10]; [16] -19% | [10]; at 11.0 µM 64% | [11]; at 1.2 µM -1% | [11]; at 3.7 µM 4% | [11]; at 11.0 µM 39% | [12]; at 1.2 µM 2% | [12]; at 3.7 µM 19% | [12]; at 11.0 µM 68% | [13]; at 1.2 µM 0% | [13]; at 3.7 µM 7% | [13]; at 11.0 µM 44% | [14]; [16] 1% | [15]; at 1.2 µM 1% | [15]; at 3.7 µM 25%
active: [1]; at 33.0 µM 94% | [1]; at 100.0 µM 91% | [2]; at 33.0 µM 79% | [2]; at 100.0 µM 94% | [3]; at 33.0 µM 74% | [4]; at 11.0 µM 90% | [4]; at 33.0 µM 92% | [4]; [17] 98% | [4]; at 50.0 µM 97% | [4]; at 100.0 µM 84% | [5]; at 11.0 µM 70% | [5]; at 33.0 µM 97% | [5]; [17] 98% | [5]; at 50.0 µM 95.5% | [5]; at 100.0 µM 88% | [6]; at 11.0 µM 98% | [6]; at 33.0 µM 95% | [6]; at 100.0 µM 89% | [7]; [17] 95% | [7]; at 50.0 µM 97.8% | [8]; at 33.0 µM 94% | [8]; at 100.0 µM 92% | [9]; [17] 97% | [9]; at 50.0 µM 92.9% | [10]; at 33.0 µM 96% | [10]; [17] 98% | [10]; at 50.0 µM 95.7% | [10]; at 100.0 µM 89% | [11]; at 33.0 µM 97% | [11]; at 100.0 µM 94% | [12]; at 33.0 µM 97% | [12]; at 100.0 µM 95% | [13]; at 33.0 µM 96% | [13]; at 100.0 µM 91% | [14]; [17] 98% | [14]; at 50.0 µM 96.5% | [15]; at 11.0 µM 80% | [15]; at 33.0 µM 95% | [15]; at 100.0 µM 88%

— PubChem BioAssay (NCI)
